The results in this text go back to PubChem BioAssay (NCATS).

Results filed as inconclusive are left out. A call without a number means that no potency is given here. The source made the active and inactive calls. The call rests on the fitted dose curve. Peptide text beside a SMILES is read from it.
Potency means the concentration at half of the fitted maximal effect.

Chain of Nucleoprotein (Lymphocytic choriomeningitis virus (strain Armstrong)) (P09992 whole entry, looked up): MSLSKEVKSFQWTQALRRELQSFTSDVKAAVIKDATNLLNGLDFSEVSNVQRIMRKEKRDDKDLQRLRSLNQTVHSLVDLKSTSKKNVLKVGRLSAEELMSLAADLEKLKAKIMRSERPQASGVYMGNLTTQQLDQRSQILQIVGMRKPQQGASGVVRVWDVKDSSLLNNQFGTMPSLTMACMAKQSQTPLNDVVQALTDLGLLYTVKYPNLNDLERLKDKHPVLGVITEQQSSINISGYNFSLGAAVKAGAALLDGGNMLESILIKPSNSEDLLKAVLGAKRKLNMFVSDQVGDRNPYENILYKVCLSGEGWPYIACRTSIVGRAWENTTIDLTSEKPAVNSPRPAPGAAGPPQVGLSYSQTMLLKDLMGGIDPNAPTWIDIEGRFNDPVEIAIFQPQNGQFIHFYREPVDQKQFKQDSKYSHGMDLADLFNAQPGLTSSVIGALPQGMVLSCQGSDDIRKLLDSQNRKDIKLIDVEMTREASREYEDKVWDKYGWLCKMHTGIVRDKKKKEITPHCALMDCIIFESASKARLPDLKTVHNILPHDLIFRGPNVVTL

This assay has as its target Nucleoprotein (Lymphocytic choriomeningitis virus (strain Armstrong)) (UniProt P09992). The experiment in a line: qHTS for Inhibitors of the Functional Ribonucleoprotein Complex (vRNP) of Lymphocytic Choriomeningitis Arenaviruses (LCMV): LCMV Primary Screen - GLuc reporter signal (AID 1347086). Further: nearly all actives have a fitted effect of over 70% in size. As to conditions: LCMV minigenome vRNP cell assay, Gaussia luciferase reporter; series mostly up to 57.5 µM. For orientation: In qHTS, concentration-response curves come from the screen itself.
As for `CC(=O)OCC(=O)[C@@]1(O)[C@H](OC(C)=O)C[C@H]2[C@@H]3CCC4=CC(=O)C=C[C@]4(C)[C@@]3(F)[C@@H](O)C[C@@]21C`, the Potency entry is “inactive”.
Consider `Cc1nnc(SCC2=C(C(=O)O)N3C(=O)[C@@H](NC(=O)Cn4cnnn4)[C@H]3SC2)s1`, for which the Potency result is “inactive”.
On to `COc1ccc(O)cc1`, for which the Potency result is “inactive”.
For `CCn1nc(C(=O)O)c(=O)c2cc3c(cc21)OCO3`, the Potency result is “inactive”.
With `CN1[C@@H]2CC(OC(=O)[C@H](CO)c3ccccc3)C[C@H]1[C@@H]1O[C@@H]12` (some centres undefined), the Potency entry was “inactive”.
On to `C[C@@H]1O[C@@H](OC[C@H]2O[C@@H](Oc3c(-c4ccc(O)c(O)c4)oc4cc(O)cc(O)c4c3=O)[C@H](O)[C@@H](O)[C@@H]2O)[C@H](O)[C@H](O)[C@H]1O`, for which the Potency entry is “inactive”.
With `O=C1c2ccccc2C(=O)c2c1ccc(O)c2O` the entry was “inactive”.
With `CCCCC(CC)COC(=O)c1ccccc1O` (centres undefined) the entry was “inactive”.
As for `CCOC(=O)O[C@]1(C(=O)OCCl)CC[C@H]2[C@@H]3CCC4=CC(=O)C=C[C@]4(C)[C@H]3[C@@H](O)C[C@@]21C`, the Potency result was “inactive”.
Take `O=C(O)/C=C(\CC(=O)O)C(=O)O`: the Potency entry was “inactive”.
Consider `CCCCCC(C)N` (centres undefined), for which the Potency result is “inactive”.
Take `NS(=O)(=O)c1cc2c(cc1C(F)(F)F)NC(Cc1ccccc1)NS2(=O)=O` (centres undefined): the Potency entry is “inactive”.
With `O=c1[nH]c(=O)n([C@H]2C[C@H](O)[C@@H](CO)O2)cc1Br` the entry was “inactive”; with `CC(=O)OC(C)OC(=O)C(C)c1ccc(-c2ccccc2)c(F)c1` (centres undefined), “inactive”; with `CCN(CC)C(=O)/C(C#N)=C/c1cc(O)c(O)c([N+](=O)[O-])c1`, “inactive”.
With `CC(C)(Oc1ccc(Cl)cc1)C(=O)O` the entry was “inactive”.
In the case of `COCCOCC(OC)OC`, the Potency result was “inactive”.
On to `NS(=O)(=O)c1cc(-c2nn[nH]n2)c(NCc2cccs2)cc1Cl`, for which the Potency result is “inactive”.
In the case of `O=C1OC2(c3ccccc31)c1cc(Br)c(O)c(Br)c1Oc1c2cc(Br)c(O)c1Br`, the Potency entry is “inactive”.
On to `Nc1nc(N)c(-c2ccccc2)s1`, for which the Potency entry is “inactive”.
With `Cn1cc(S(C)=O)c(=O)c2ccc(F)cc21` (centres undefined) the entry was “inactive”; with `CN=C(N)NC(=O)Nc1c(C)cccc1C`, “inactive”; with `Nc1ccc(C(=O)O)c(O)c1`, “inactive”.
`CO[C@@H]1[C@@H](OC(N)=O)[C@@H](O)[C@H](Oc2ccc3c(O)c(NC(=O)c4ccc(O)c(CC=C(C)C)c4)c(=O)oc3c2C)OC1(C)C`: the Potency result is “inactive”.
In the case of `Cc1cccc(C)c1OCC(=O)N[C@@H](Cc1ccccc1)[C@@H](O)C[C@H](Cc1ccccc1)NC(=O)[C@H](C(C)C)N1CCCNC1=O`, the Potency is 38.5 µM (active).
In the case of `CC[C@H](C)[C@H](N)C(=O)O`, the Potency entry was “inactive”.
With `COC(=O)C1=C(C)NC(C)=C(C(=O)OCC(C)=O)C1c1ccccc1[N+](=O)[O-]` (centres undefined) the entry was “inactive”; with `CCOC(=O)c1ccc(O)c(O)c1`, “inactive”.
`CCNC(=O)[C@@H]1CCCN1C(=O)[C@H](CCCN=C(N)N)NC(=O)[C@H](CC(C)C)NC(=O)CNC(=O)[C@H](Cc1ccc(O)cc1)NC(=O)[C@H](CO)NC(=O)[C@H](Cc1c[nH]c2ccccc12)NC(=O)[C@H](Cc1cnc[nH]1)NC(=O)[C@@H]1CCC(=O)N1` (HELM PEPTIDE1{[Glp].H.W.S.Y.G.L.R.P.[CCN[*:1]]}$$$$V2.0): the Potency result was “inactive”.
For the compound `O=C(c1ccccc1)c1ccccc1`, the Potency result was “inactive”.
With `Cc1coc2ccccc2c1=O` the entry was “inactive”; with `CC(=O)O[C@@H]1C(=O)O[C@@H]2[C@H]1OC(=O)[C@@H]2OC(C)=O`, “inactive”; with `COc1cc(OC)c(C(=O)CCCN2CCCC2)c(OC)c1`, “inactive”.
Take `CC(CCc1ccc2c(c1)OCO2)NN` (centres undefined): the Potency entry is “inactive”.
On to `NCC(=O)CCC(=O)O`, for which the Potency entry was “inactive”.
With `CC(C)COC(=O)c1ccc(N)cc1` the entry was “inactive”; with `O=C(O)CCc1nc2ccccc2[nH]1`, “inactive”; with `O=C(N/N=C/c1ccccc1O)c1ccncc1`, “inactive”.
Take `C#C[C@]1(O)CC[C@H]2[C@@H]3CCc4cc(OC5CCCC5)ccc4[C@H]3CC[C@@]21C`: the Potency entry is “inactive”.
